Measured values published in ChEMBL document CHEMBL3988442, “University of Dundee, Small-Polar-MMV Screening Library” (2021).
Screen size: about 48,000 compounds; about 13,000 (27%) showed an effect of 50% or more. This is one part of the list.

System: Wolbachia pipientis
Assay: Anti-Wolbachia Cell-Based Screen
Format: functional
Parameters: scale not given: in the data most compounds retested in dose-response had high values
Conditions: 5 µM

SMILES | Percent Effect [%]
COCCN1CCc2ncnc(-c3ccccc3)c2CC1.O=C(O)C(F)(F)F | 98.59
Cc1cc(CN2CCC(CNC(=O)C3(c4ccccc4)CC3)C2)[nH]n1 (stereo not given) | -1.817
Cc1cnn(CCNCC(O)COc2ccc(Cl)cc2)c1 (stereo not given) | -10.6
COCCc1noc(-c2cn(Cc3ccc(OC)cc3)nn2)n1 | 3.926
Cc1nc(CN2CCN(C(=O)CC(C)(C)c3ccccc3)CC2)no1 | 6.376
CC(=O)N1CCN(c2cc(-n3cnc(C)c3C)nc(C)n2)CC1 | -7.107
Cc1ccc(OCC(O)CN(C)CC(=O)Nc2cc(C)on2)c(C)c1 (stereo not given) | 9.432
CCN(CC)CCNCC1CCOC(C)(C)C1 (stereo not given) | 101.9
Cn1ncc(NC(=O)Cn2ccc(-c3ccc(F)cc3)n2)n1 | 6.673
O=C(c1ccc2nncn2c1)N1CCCC1c1noc(C2CC2)n1 (stereo not given) | -1.94
CSCC(=O)N1CCc2nc(C)nc(NCc3ccccc3)c2CC1 | -12.22
CC(C)c1cn(CC(=O)NC2CC(=O)N(CCc3ccccc3)C2)nn1 (stereo not given) | 94.88
O=C(NCC1CCOCC1)[C@@H]1C[C@@H]2[C@@H](CCN2Cc2ccoc2)O1 | 102.5
O=C(N[C@H]1CCCC[C@@H]1O)c1ccc2nc(-c3ccccc3)[nH]c2c1 | 121.7
Cc1nc(CN2Cc3nccn3CC(CN3CCCC3)C2)cs1.O=C(O)C(F)(F)F.O=C(O)C(F)(F)F (stereo not given) | -3.569
CN(Cc1ccc(F)cc1)CC1(O)CCCN(CC(C)(C)C)C1=O (stereo not given) | 55.08
CC(C)(C)Cc1noc2ncc(C(=O)N3CCC3)cc12 | -0.07347
COC(=O)c1ccc2ccn(CC3CCCN(C)C3)c(=O)c2c1 (stereo not given) | -29.85
O=C(Cc1cccs1)N1CCOC(c2cccc(O)c2)C1 (stereo not given) | -7.888
CCS(=O)(=O)N1CCc2nnc(CN(C)C(C)C)n2CC1 | -16.92
Cc1ccc(F)cc1-n1c(CCCN2CCOCC2)n[nH]c1=O | 109.2
COc1cc(C2(C(=O)NC3CCC4(CC3)OCCO4)CC2)ccc1C | 0.5256
Cc1cccc(CN2CCc3onc(Cn4cccc4)c3C2)n1.O=C(O)C(F)(F)F | 93.67
CCNC(=O)N(Cc1ccoc1)C1CCCCC1 | -0.3193
O=C(O)C(F)(F)F.O=C(O)C(F)(F)F.O=C(c1cccnc1)N1CCn2nnc(COc3cccnc3)c2C1 | -17.53

SMILES | Percent Effect [%]
Cc1ccc(S(C)(=O)=O)cc1C(=O)N(C)Cc1ccco1 | 9.899
Cc1cc(C)n(CC2CN(c3ccc(C#N)cn3)CCO2)n1 (stereo not given) | 119.8
CN(CC(=O)NC(c1ccc(F)cc1)C(F)(F)F)S(C)(=O)=O (stereo not given) | -15.92
CN(C(=O)NCCCNc1ccccn1)C1CCS(=O)(=O)C1 (stereo not given) | -6.562
NC[C@H]1CC[C@H](C(NC(=O)c2ccccc2)c2ccccn2)CC1 (stereo not given in full) | -1.705
CN1CCCN(C[C@@H]2CN(C(=O)CCc3cn[nH]c3)C[C@@H]2CO)CC1 | 1.74
Cc1nnc(C(C)N(C)Cc2c(C)nn(-c3ccccc3)c2C)o1 (stereo not given) | 2.363
CCc1nc(C)sc1CN1C[C@@H](C)[C@@](C)(O)C1 | 98.2
COc1cc2c(cc1CN1C[C@@H](CN3CCOCC3)[C@@H](CO)C1)CCC2 | 3.11
Cc1cc(-c2cnn(CCNC(=O)C3CC3)c2C2CC2)on1 | 8.757
Cc1nn2cccnc2c1C(=O)NCc1ccccc1OC1CCC1 | -16.31
Cn1c(CN2CCCC2)nnc1C1CCCN(C(=O)C2CCOCC2)C1 (stereo not given) | -15.35
CN1CCCN(c2nccc(-c3c[nH]c4ccc(Br)cc34)n2)CC1 | 88.95
CN1CCN(C2CCN(c3ccnc(-c4ccccc4)n3)CC2)C1=O | 9.74
CC(=O)N1CCCC(c2nccnc2Nc2nc(C)cc(C)n2)C1 (stereo not given) | 92.16
Cc1cc(C2CCCN(CC(=O)Nc3nc4c(s3)CCC4)C2)n[nH]1 (stereo not given) | 7.579
O=c1[nH]nc(CCCN2CCOCC2)n1-c1ccc(F)cc1F | 93.86
CC(C)c1nnc(NC(=O)N(C)Cc2ccncc2)s1 | 78.38
COc1ccc(CN(C)C(=O)CSc2nnc(N)s2)c(OC)c1OC | 2.435
Cc1cc(C)c2ncn(CC(C)(C)CO)c(=O)c2c1 | 2.019
O=C(c1ncoc1C1CCCO1)N1CCCC2(CCCCC2)C1 (stereo not given) | -7.896
CCC(C(=O)NC1CCN(S(C)(=O)=O)CC1)n1cccn1 (stereo not given) | -1.013
Cc1cc(C)n(CCCN(C)C(=O)CN2CC3(CCNCC3)OC2=O)n1 | -7.554
Cc1ccsc1[C@@H]1CCN(C(=O)CCc2cc(O)no2)C[C@H]1O | 2.962
NS(=O)(=O)CCNC(=O)c1nnn(-c2ccc(F)cc2)c1C1CC1 | 1.057

SMILES | Percent Effect [%]
COCC(=O)N1CCC2(CC1)CNc1ccc(F)cc12.O=C(O)C(F)(F)F | 7.249
O=C(c1ccco1)N1CCCC2(CN(Cc3ccoc3)CCO2)C1 (stereo not given) | -2.684
CCN1C(=O)C2(CCOCC2)c2cc(NC(=O)c3cccn3C)ccc21 | 0.2171
Cn1c(SCC2OCCc3ccccc32)n[nH]c1=O (stereo not given) | -11.92
Cn1cc(CN2C[C@H]3CCC[C@@H](CNc4nccn4C)[C@H]3C2)cn1.O=C(O)C(F)(F)F | -10.56
O=C(C[C@@H]1COC[C@H]2CN(Cc3ccncc3)C[C@@H]12)N1CCOCC1.O=C(O)C(F)(F)F.O=C(O)C(F)(F)F | 3.799
COc1ccc(-c2noc(Cn3cc4c(n3)CCC4)n2)c(OC)c1OC | 2
CNC(=O)COc1c(C(C)=O)ccc(Cl)c1Cl | -15.04
O=C1O[C@@H]2CN(c3ccc(Cl)cn3)C[C@@H]2N1CCc1ccc(F)cc1 | 15.74
CCc1ocnc1C(=O)N1CCOCC1CC(=O)c1ccccc1 (stereo not given) | -28.11
O=C(O)C(F)(F)F.O=C(c1ccno1)N1CCc2ncnc(-c3ccncc3)c2CC1 | 111.4
COCc1nc(C2CC2)nn1-c1cccc(F)c1 | -12.44
Cc1ccccc1SC1CCN(C(=O)CCCS(N)(=O)=O)CC1 | 85.51
CC(C)C(=O)Nc1ncn(Cc2cccc(Br)c2)n1 | 13.22
CN(C)C(=O)c1cccc(C[S+]([O-])CC(=O)NC2CCCC2)c1 (stereo not given) | 8.2
CO[C@H]1CCN(Cc2nccs2)C[C@@H]1Cc1ccccc1 | 1.604
CCNC(=O)C1CCCN(C(=O)Nc2cc(C#N)ccc2OCC)C1 (stereo not given) | 2.708
O=C(O)COc1ccc(Cl)cc1CN1CCC2(CCNCC2)CC1 | -7.41
O=C(Cc1ccc(-n2cnnn2)cc1)Nc1nncs1 | -7.49
CC(=O)N1CCC2(CC1)c1ncc(-c3ccc(F)cc3)n1CCN2C | 95.01
CN(C)C(=O)CNC(=O)c1cc2c(s1)CCN2S(C)(=O)=O | 110.9
O=C(Cc1ccccn1)N1CCC2(CCCN(CC3CCOCC3)C2)C1 (stereo not given) | -4.093
Cc1nccc(NCc2cc3n(n2)CCCN(C(=O)C2CCC2)C3)n1 | 100.1
CCOC(=O)c1nnc2ccccc2c1N1CCOC(C)(C)C1 | 7.014
COCCN1CCC(Cc2cncc(-c3ccc(C(=O)O)cc3)n2)CC1 | 112
